This note sets out measurements from PubChem BioAssay AID686971 (National Center for Advancing Translational Sciences (NCATS), 2013).

Among all 360,000 compounds or so, about 7,500 (2.1%) were called active. Another 8% or so got no clear call; they are omitted. Many of the other results were omitted from the sample, so actives are more common in it than they were. Unmarked numbers belong to inactive results. The call rests on the fitted dose curve; in most records, active means well fitted cell-killing curve with a large enough effect; inconclusive means small, poorly fitted or top-dose-only effect, or effect the other way, or another doubt; inactive means no such curve, though single readings can be large or run the other way.
Potency means the concentration at half of the fitted maximal effect.

This assay can be described thus: qHTS for induction of synthetic lethality in tumor cells producing 2HG: qHTS for the HT-1080-IDH1KD cell line.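 On activity, negative = toxicity: 0% = DMSO wells and -100% = cell-free medium wells.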 To be noted: HT-1080 IDH1 knockdown viability, ATP luminescence, 48 h; series mostly up to 46.1 µM; activity, negative = toxicity: at the top concentration. Put shortly: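 IDH1KD HT-1080 cells, 750/well, RPMI + 5% FBS; compound pinned after 2 h settling; 48 h, 37 °C; CellTiter-Glo luminescence; % activity normalised to DMSO and no-cell wells; curves fitted, classed by r2 and efficacy.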
(Quantitative high-throughput screening tests each substance at several concentrations.)
As to `O=C(NCCCN1CCOCC1)c1cn(-c2ccccc2)nc1-c1ccc(F)cc1`, the “activity, negative = toxicity” value was 2.98%.

For the compound `CC(C)CCOc1ccc(C(=O)Nc2cc(S(=O)(=O)N3CCOCC3)ccc2N2CCOCC2)cc1`, the “activity, negative = toxicity” value is -1.56%. The same measure, in the same setting: then `COC(=O)[C@@]1(Cc2ccc(F)cc2)[C@H]2c3cc(C(=O)N(C)C)n(CCc4c[nH]c5ccc(OC)cc45)c3C[C@H]2CN1C(=O)c1ccccc1`, with 6.89%; and `COc1ccccc1CCNS(=O)(=O)c1cn(C)nc1C`, with -0.537%. Consider `CC1(C(=O)O)CCN1C(=O)/C=C/c1ccccc1` (stereo not given), for which the “activity, negative = toxicity” value is -1.28%. As to `O=C(Nc1ccc(C(=O)N2CCOCC2)cc1)Nc1cccc(C(F)(F)F)c1`, the “activity, negative = toxicity” value was -0.769%. The same measure, in the same setting: under `Cc1ccn2c(-c3csc(Nc4ccc(C(=O)O)cc4)n3)c(C)nc2c1` stands -27.7%; under `O=C(OCc1cn([C@@H]2C[C@H](c3ccc(Cl)cc3)N(Cc3cccs3)C[C@H]2O)nn1)c1ccccc1`, 1.15%. On to `CC(=O)Nc1ccc(CNc2nc(NCCN(C)C)nc3cc(-c4ccccc4)sc23)cc1`, for which the Potency was 20.6 µM (active).

In the case of `O=C(CCc1ccc(O)cc1)NN=Cc1cc(Br)ccc1O`, the Potency was 16.4 µM (active).

Turning to `C[C@@H]1CN([C@H](C)CO)C(=O)CCCn2cc(nn2)CO[C@H]1CN(C)S(=O)(=O)c1ccc(Oc2ccccc2)nc1`, the “activity, negative = toxicity” value was -8.17%. With `Cc1cc(C(=O)N/N=C/c2cc([N+](=O)[O-])cc(C)c2O)n[nH]1`, the Potency was 16.4 µM (active).

`CCOc1cccc(-n2nnnc2-c2ccc(OC)cc2)c1`: the Potency was 4.61 µM (active). Turning to `Cc1cccc(NC(=O)COC(=O)c2ccccc2OCc2cccc(Br)c2)c1`, the “activity, negative = toxicity” value is 9.94%. Consider `Cc1ccc(S(=O)(=O)N2C[C@H]3C(=O)C[C@@H](c4cccc5ccccc45)N(S(=O)(=O)c4ccc(C)cc4)[C@H]3C[C@H]2c2ccc(Cl)cc2)cc1`, for which the “activity, negative = toxicity” value was -4.09%. Turning to `Cc1cc(C)nc(Nc2n[nH]c(-c3ccccc3N)n2)n1`, the Potency is 32.6 µM (active). Consider `Cc1cccc(NC(=O)c2nc[nH]c2C(=O)NCC(=O)OCc2ccccc2)c1`, for which the “activity, negative = toxicity” value is 6.4%. Turning to `Cc1cc(=O)oc2cc(OCCC[n+]3ccccc3)ccc12`, the “activity, negative = toxicity” value was 7.77%. With `CCCCCc1c(-c2ccc(OC)c(OC)c2)ncn1CCc1ccccc1OC`, the Potency was 10.3 µM (active).

Regarding `COc1ccc(C2CC(c3ccccc3)=NN2C(=O)COC(=O)COc2ccccc2)cc1` (stereo not given), the “activity, negative = toxicity” value was -0.202%. As to `C[C@H]1Cn2cnc(C(=O)N[C@H](C)c3ccccc3)c2C(=O)N1`, the “activity, negative = toxicity” value is 1.93%. Turning to `CN(Cc1ccccc1)C(=O)[C@@H]1CCCN1C(=O)[C@@H]1CCCN1C(=O)c1c(F)cccc1F`, the “activity, negative = toxicity” value was 2.52%. For the compound `CNS(=O)(=O)c1ccc2c(c1)[nH]c(=S)n2C`, the “activity, negative = toxicity” value was -8.8%. Regarding `O=C(OCC(=O)N1CCCCCC1)c1cccc(Cl)c1Cl`, the “activity, negative = toxicity” value is 16.8%. As to `Cc1ccc(Nc2nc(-c3ccc(O)cc3O)cs2)nc1`, the Potency was 1.84 µM (active). With `COc1ccccc1-n1nnnc1S(=O)(=O)Cc1ccc(Cl)cc1`, the Potency was 16.4 µM (active). `CC(C)N1C(=O)c2ccccc2NC(=O)C1C(=O)NCc1cccs1` (stereo not given): the “activity, negative = toxicity” value is 25.2%. Take `COc1ccc(C2CC(c3cccc(OC)c3)=NN2c2ccc(S(N)(=O)=O)cc2)cc1` (stereo not given): the Potency is 16.4 µM (active). With `O=C(CCC(=O)Nc1ccccc1)N/N=C/c1ccccc1F`, the “activity, negative = toxicity” value was 12.4%. Turning to `S=C(Nc1ccc(Br)cc1Cl)NC1CCN(Cc2ccccc2)CC1`, the Potency is 20.6 µM (active).

For the compound `CCN(CC)C(=O)C(C)N1c2cccc3cccc(c23)S1(=O)=O` (stereo not given), the “activity, negative = toxicity” value is 0.219%. For `N=C1C(c2nc3ccccc3s2)=C(O)CN1NC(=O)c1ccc([N+](=O)[O-])cc1`, the Potency is 20.6 µM (active).

In the case of `Cc1cccc(C)c1-n1nnnc1C(CCc1ccccc1)N1CCN(C/C=C/c2ccccc2)CC1` (stereo not given), the “activity, negative = toxicity” value is 18.2%.

In the case of `Cc1csc(=O)n1CCC(=O)OCC(=O)Nc1ccc(N2CCOCC2)cc1`, the “activity, negative = toxicity” value is 0.321%.

In the case of `COC(=O)C1=C(Nc2ccc(OC)cc2)C=C(C)C(C(=O)OC)C1c1ccc(C)cc1` (stereo not given), the “activity, negative = toxicity” value was -3.99%. For `CC1(C)OC(=O)C2=C(C[C@@H](C3CC3)O[C@H]2c2ccc(Cl)cc2)O1`, the “activity, negative = toxicity” value is 6.54%. As to `Cc1nc2ccccc2nc(C)c1=NOCc1ccc(Cl)cc1Cl`, the “activity, negative = toxicity” value is -3.31%. Take `Cc1ccc(-c2ccc(C3=CC(=O)CC(C)(C)C3=O)cc2)cc1`: the “activity, negative = toxicity” value was 14.6%. Turning to `COc1ccc(-c2ccc(C(=O)NCCN3CCOCC3)c3occc23)c(C)c1`, the Potency is 18.4 µM (active).

Take `O=C(NCc1cccnc1)c1cc(C2CCCN(C(=O)CCCc3ccccc3)C2)on1` (stereo not given): the “activity, negative = toxicity” value is 14%. In the case of `Cc1ccc(Oc2cnn(-c3ccccc3)c(=O)c2Br)cc1`, the “activity, negative = toxicity” value is -18.1%. Same read-out and setting: then `C[C@H]1CN([C@@H](C)CO)C(=O)CCCn2cc(nn2)CO[C@@H]1CN(C)S(=O)(=O)c1ccc(-c2ccccc2)cc1`, with 3.42%. As to `COc1ccc(-c2cc(C(=O)NCCCN3CCOCC3)no2)cc1`, the “activity, negative = toxicity” value is 3.26%. Consider `CCC1(CC)Cc2ccccc2-c2nc(CCl)[nH]c(=O)c21`, for which the “activity, negative = toxicity” value was -20.6%. For `CCc1nc2c(OCc3ccc(F)c(F)c3)cccn2c1N(C)C(=O)c1ccco1`, the “activity, negative = toxicity” value was 0.0356%. As for `CC(=O)C[C@@H]1OC[C@H](C)N1S(=O)(=O)c1ccc(C)cc1`, the “activity, negative = toxicity” value is -14.2%. Same read-out and setting: under `COc1cccc(-c2nc3nc(C)cc(C)n3c2NC2CCCCC2)c1` stands 7.4%; under `CCc1cccc(CC)c1N1C(=O)CC(Sc2ccccc2N)C1=O` (stereo not given), 2.31%; under `O=S(=O)(NCc1cccnc1)c1ccc(Br)s1`, 1.62%. Still for that read-out and setting: under `COc1cccc(CN2CCC(C(=O)NC(c3ccc4c(c3)OCO4)c3ccccn3)CC2)c1` (stereo not given) stands -8.81%.
